Source: PubChem
HEK293 tox = qHTS of GLP-1 Receptor Inverse Agonists: Cytotox Screen; AID 624418, 2012; HEK293 cAMP-luciferase reporter cells, luminescence, 24 h; Potency, µM (highest dose often 38.3 µM), inactives show at the highest dose activity change, negative = inhibition, most hits filed as inhibitors; 0.13% of 410,000 active;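 note: loss of luciferase light is scored as toxicity; % is set by controls: 0 for no effect and ±100 for the full control effect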
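Quantitative HTS format, 1536 wells, 200 cells/uL seeded. Compounds: 23 nL, 24 h, 37 °C. Detection: luciferase reagent, luminescence at 12 min RT; decreased signal taken as cytotoxic.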
GLP-1R inv ag = qHTS of GLP-1 Receptor Inverse Agonists (Inhibition Mode). Glucagon-like peptide 1 receptor (Homo sapiens), P43220. 1.6% of 410,000 active. Potency, µM (highest dose often 38.3 µM), without a hit: at the highest dose activity change, negative = inhibition, most hits filed as inhibitors. HEK293 GLP-1R CRE-luciferase, luminescence, 24 h; GLP-1R form is constitutively active; note: % is set by controls: 0 for no effect and ±100 for the full control effect; nearly all actives have a fitted effect of over 55% in size
Target sequence (P43220 whole entry, looked up): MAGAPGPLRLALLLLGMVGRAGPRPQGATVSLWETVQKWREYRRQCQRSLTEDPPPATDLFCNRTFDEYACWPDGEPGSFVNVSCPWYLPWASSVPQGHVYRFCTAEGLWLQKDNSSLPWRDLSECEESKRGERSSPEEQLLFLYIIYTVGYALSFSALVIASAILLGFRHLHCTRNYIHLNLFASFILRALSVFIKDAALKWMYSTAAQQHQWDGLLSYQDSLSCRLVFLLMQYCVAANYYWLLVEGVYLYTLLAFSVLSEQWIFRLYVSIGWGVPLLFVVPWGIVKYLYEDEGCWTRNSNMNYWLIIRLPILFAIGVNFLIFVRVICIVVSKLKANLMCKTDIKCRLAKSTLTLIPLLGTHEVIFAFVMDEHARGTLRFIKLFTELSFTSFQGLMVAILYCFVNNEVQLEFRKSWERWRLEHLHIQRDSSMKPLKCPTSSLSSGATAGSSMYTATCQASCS
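HEK293 cells stably co-expressing a cAMP-responsive luciferase reporter and constitutively active GLP-1R were seeded, incubated 12 h, then exposed to compounds for 24 h at 37 C. Luminescence was read 12 min after detection reagent; inverse agonists lower signal.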
a7 integrin act = qHTS for Activators of Integrin-Mediated Alleviation for Muscular Dystrophy. AID 624291, 2012. 0.064% of 350,000 active. alpha7betagal myoblasts, beta-gal FDG fluorescence, 48 h. Potency, µM (series often up to 38.3 µM), inactives show at the highest dose activation, hits mostly activators;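 note: 100% = response of the positive control SU9516; nearly all actives have a fitted effect of over 60% in size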
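Alpha7betagal+/- myoblasts (passage 13) were plated 16-24 hr, then exposed to compounds (1:260 dilution of DMSO stock) for 48 hours at 37C. After MPER lysis, β-galactosidase reporter activity was read as FDG fluorescence (ex 480/em 540) after 30 minutes.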
BRCA1 expr up = qHTS Assay to Identify Small Molecule Activators of BRCA1 Expression | MCF7-BRCA1-FFLuc reporter, luminescence, 48 h; response scale: scaled: vehicle 0%, 10 µM genistein 100% | Potency, µM (series often up to 46.1 µM), without a hit: at the top dose activation, actives largely listed as activators | 1.1% of 380,000 active; note: nearly all actives have a fitted effect of over 80% in size
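Quantitative HTS in MCF7 cells stably reporting BRCA1 expression via firefly luciferase. Compound treatment lasts 48 h at 37 °C in phenol-red free MEM. Activation is expressed relative to genistein at 10 microM and DMSO.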
GLP1R ag = qHTS of GLP-1 Receptor Agonists. Glucagon-like peptide 1 receptor (Homo sapiens), P43220. HEK293 GLP-1R CRE-luciferase, luminescence, 4-6 h; cells express a hypersensitive GLP-1R form. Potency, µM (titrated, usually from 45.6 µM), for inactives: at the highest dose activation, usual class: activators. 0.007% of 380,000 active; note: % of control where 0% means no effect
* hit, by the source's call; ? = inconclusive; . = no result given; [ ] = dose if it differs, or a comment. A selection: hits, their analogues and other compounds. The true share with any hit is near 2.7%. Calls come from the whole dose curve; as a rule, active = well fitted curve in the direction sought with a large enough effect; inconclusive = small, poorly fitted or top-dose-only effect, or another doubt; inactive = no such curve, though single readings can be large; an effect the other way counts as inactive or inconclusive. Potency is the fitted concentration of half-maximal effect.

SMILES | HEK293 tox | GLP-1R inv ag | a7 integrin act | BRCA1 expr up | GLP1R ag
Cc1ccc(C(=O)NCC(=O)N(C)Cc2cccc(F)c2)s1 | -4% | 0% | 17% | 7% | 3%
COc1ccc(OC)c(NC(=O)c2ccc(CN3CCc4ccccc4C3)cc2)c1 | 2% | 11µM* | -12% | -4% | 2%
O=C(Nc1ccon1)c1sc2cc(F)ccc2c1Cl | 17% | 69% | -8% | 15% | -33%
CCOc1ccc(CNCc2c(C(=O)O)c(C)n(Cc3c(F)cccc3Cl)c2C)cc1OC | 1% | 5% | . | . | .
CCOC(=O)c1cnc(SCc2ccc(C(C)(C)C)cc2)nc1N | 8% | 0% | -19%[7.66 µM] | ? | -1%
CNc1ccccc1C(C)(C)c1cc(-c2cccc([N+](=O)[O-])c2)no1 | -6% | ? | -57% | -39% | 13%
CCOC(=O)c1c(-c2ccccc2)oc2ccc(OCC(O)CN(C)C)cc12 (configuration not stated) | ? | 2.8µM* | -70% | -72% | 5%
COc1ccccc1CCNC(=O)CCc1c(C)c2cc3c(C)coc3cc2oc1=O | 2% | -6% | . | . | .
Cc1cccc2c1-c1sc(C(=O)N3CCCCC3)cc1CO2 | 3% | ? | -3% | 6.3µM* | 17%
CCNC(=O)CC1C(=O)N(c2cccc(OC)c2)C(=O)N1Cc1ccc(OC)c(OC)c1 (configuration not stated) | -1% | 0% | . | -4% | 2%
Clc1ccc2c(Cl)cc[n+](CCC3CCCCC3)c2c1 | . | . | . | 0% | .
CCOC(=O)c1ccc(NC(=O)c2ccco2)cc1 | 0% | 9% | 0% | 7.1µM* | 6%
CCNC(=O)c1c(NC(=O)Cc2coc3cc(C)ccc23)sc2c1CCCC2 | -5% | -10% | . | . | .
CCCCCCC(=O)NC(Nc1ccc(S(N)(=O)=O)cc1)C(Cl)(Cl)Cl (configuration not stated) | -14% | 8.9µM* | -23% | -9% | -11%
CCOc1ccc2c(c1)c(=O)c(C(=O)c1ccc3c(c1)OCO3)cn2Cc1ccc(F)cc1 | -10% | 13% | . | . | .
COc1ccc(/C=C/C(=O)Nc2ccccc2)cc1OC | -1% | 21% | 11% | 11µM* | 8%
CCOc1ccccc1Nc1sc(C(=O)c2ccccc2)c(N)c1C(=O)Nc1ccc(F)cc1 | 1% | -17% | . | . | .
O=C(CSc1nc(N2CCCCC2)nc(N2CCCCC2)n1)N1CCN(c2ccccc2)CC1 | -21% | 2.8µM* | -56% | -71% | 0%
O=C(c1ccc(C(=O)N2CCCc3ccccc32)s1)N1CCCc2ccccc21 | -15% | -16% | -6% | -30% | 6%
COc1cc(C#Cc2ccc3cc(CCO)oc(=O)c3c2)cc(OC)c1 | 22% | 33% | -15% | 7.1µM* | ?
CCn1c(C(=O)NCc2ccccc2C)cc2oc3ccccc3c21 | 1% | 5µM* | . | . | .
CCn1c(SCc2ccccc2)nnc1-c1nonc1NC(C)=O | 1% | -6% | . | . | .
CCN(Cc1nc(-c2ccc(OC)cc2)oc1C)S(=O)(=O)c1ccc(C)cc1 | -5% | ? | . | . | .
O=C(c1ccc(OC2CCN(C/C=C/c3ccc(F)cc3)CC2)cc1)N1CCCC1 | -22% | 3.2µM* | -45% | -26% | 4%
CCCC(=O)O[C@]1(C(=O)COC(C)=O)CC[C@H]2C3C[C@H](F)C4=CC(=O)C=CC4(C)[C@@]3(F)[C@@H](O)CC21C (some centres not stated) | . | . | . | . | -1%
SMILES | HEK293 tox | GLP-1R inv ag | a7 integrin act | BRCA1 expr up | GLP1R ag
CCOc1ccc(C(=O)OCc2cc(=O)n3nc(C(C)C)sc3n2)cc1 | -1% | 11% | . | -11% | .
COCCn1c(C)cc(O)c(C(c2ccccc2F)N2CCN(c3ccccc3)CC2)c1=O (configuration not stated) | 4% | -7% | . | . | .
CN(CC1COc2ccccc2O1)C(=S)NC1CCCCC1 (configuration not stated) | -5% | 5µM* | -22% | 69% | -2%
CN(C)C(=O)c1ccc(COc2ccccc2Br)o1 | -3% | 8% | 11% | 10µM* | 29%
O=C(/C=C/c1ccc(Cl)cc1)NCc1cccs1 | 1% | -11% | 12% | 11µM* | 6%
COC(=O)c1ccc(NC(=O)CN(Cc2ccccc2)S(=O)(=O)c2ccc(Cl)cc2)cc1 | -16% | 8.9µM* | . | . | .
CN1CCN(C(=O)CCCN2C(=O)/C(=C/c3ccccc3)SC2=S)CC1 | ? | ? | -52% | -54% | -2%
Cc1nn(C)c2ncc(C(=O)c3ccccc3O)cc12 | 0% | 8% | -5% | 12% | 21%
Fc1ccc(CSc2ccc(-c3cccs3)nn2)cc1 | -11% | 8% | 9% | 10µM* | 1%
COc1cccc(NC(=O)c2csc3c2CCCCC3)c1 | -8% | ? | . | 63% | .
Cc1ccc(CC(=O)Nc2cccc(C)n2)cc1 | 10% | -1% | 10% | 10µM* | 10%
Cc1cccc(C)c1OCc1nc2ccccc2c(=O)n1/N=C/c1c[nH]c2ccccc12 | -23% | 2.8µM* | -46% | -101% | 0%
Cc1ccc(NC(=O)C2CCCCC2C(=O)O)cc1C (configuration not stated) | 1% | 12% | 11µM* | -3% | -4%
COCCNC(=O)C1CC(c2ccc([N+](=O)[O-])cc2)=NO1 (configuration not stated) | 4% | 9% | 29% | 9% | 5%
Clc1ccccc1C=NNc1ccccn1 | ? | 2% | 0% | -38% | 0%
Cc1c(N=C/C=C2\N(C)c3ccccc3C2(C)C)c(=O)n(-c2ccccc2)n1C | 2.2µM* | ? | -23% | -2% | 1%
O=C(CCCc1ccccc1)N1CCN(C2CCCCC2)CC1 | 1% | -5% | 0% | 5µM* | -4%
C=CCOc1cccc(/C=C2\C(=O)N(Cc3ccc(C)cc3)C(C)=C2C(=O)OC)c1 | -26% | 4.5µM* | -48% | -46% | 9%
Cc1cc(Nc2ccc(Cl)cc2)n(-c2cccc(Cl)c2)n1 | 64% | 7.9µM* | ? | -60% | -4%
CCc1c(C2(O)CCCCC2)[nH]c2c(C(=O)OC)cc(Cl)cc12 | -8% | ? | -14% | -20% | -3%
O=C(O)CNc1ccccc1C(=O)O | -1% | -17% | 43% | 31% | -4%
O=C(Cn1ccsc1=NC(=O)C(F)(F)F)c1ccccc1 | -1% | 0% | -2% | 7.9µM* | 0%
Cn1c(=O)c2cc(C(=O)N3CCN(c4ccc(Cl)cc4)CC3)sc2c2ccccc21 | -1% | -1% | . | . | .
